Drawing on PubChem BioAssay (NCI), this text covers growth for 22 compounds.

Holding throughout (test): NCI-60 one-dose screen, 48 h (100 = growth as untreated, 0 = no growth, -100 = all killed)
One assay has as its system T-47D breast. The settings on record: 10 µM unless noted.
In the next assay the test system is SW-620 colon. The settings on record: 10 µM unless noted.
The test system of another assay is MCF7 breast. The settings on record: 10 µM unless noted.
The next assay deals with HCT-116 colon. Conditions: 10 µM unless noted.
The test system of a further assay is HCC-2998 colon. The settings on record: 10 µM.
For the next assay, the system named is KM12 colon. The settings on record: 10 µM unless noted.
The subject of the next assay is MDA-MB-435 melanoma. Conditions: 10 µM unless noted.

The panel holds about 83,000 compounds, 20% with a hit somewhere; the sample as a whole holds those more often.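 Results are percent growth after 48 hours of single-concentration exposure. 100 means growth as in untreated cells, lower positive values show inhibition; negative values down to -100 show cell death.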 Values without a mark were called inactive. Activity calls are given as the source filed them. Rule for the calls: active = growth percent below 10; inactive = the rest.

With `CCc1nc2ccc(Cc3ccc(C(=O)NO)cc3)cc2c(=O)n1CCc1ccccc1`, the growth with T-47D breast was -7.19% (active); in the assay with SW-620 colon, -27.2% (active); with MCF7 breast, 4.69% (active); with HCT-116 colon, -55% (active); in the assay on HCC-2998 colon, -74.8% (active); with KM12 colon it was -58.9% (active).
Turning to `C=CC[n+]1c(/C=C/C=C2\N(C)c3ccccc3C2(C)C)sc2ccc(OC)cc21`, the growth with T-47D breast is 12.1%; in the assay with MDA-MB-435 melanoma it was 12.8%; in the assay with SW-620 colon, 19.9%; in the assay on MCF7 breast, 6.97% (active); with HCT-116 colon it was 11.6%; with HCC-2998 colon, 30.2%. For the same compound, the growth with KM12 colon was 13.4%.
On to `O=C(N/N=C/c1ccc(Cl)cc1)c1cc(-c2cc3ccccc3o2)nn1-c1ccccc1`, for which the growth was 85.6% with T-47D breast; 103% in the assay with MDA-MB-435 melanoma; 101% in the assay with SW-620 colon; 85.6% with MCF7 breast; 92.3% with HCT-116 colon; 102% in the assay with KM12 colon.
Take `O=C1CCC(=O)CC1`: the growth in the assay with T-47D breast was 102%; with MDA-MB-435 melanoma it was 102%; with SW-620 colon, 103%; with MCF7 breast, 101%; in the assay on HCT-116 colon, 109%; in the assay on HCC-2998 colon, 99.9%. For the same compound, the growth with KM12 colon was 106%.
For the compound `Cc1cc(N2CCOCC2)nc(N(CCNc2ccnc3cc(Cl)ccc23)Cc2cccs2)n1`, the growth with T-47D breast was -29.6% (active); in the assay on MDA-MB-435 melanoma it was -1.4% (active); with SW-620 colon, 19.5%; in the assay on MCF7 breast, 18.2%; in the assay on HCT-116 colon it was -25.1% (active); in the assay with HCC-2998 colon, -12.7% (active). The growth in the assay with KM12 colon is 26.4%.
As to `Oc1ccc(C(c2ccc(O)cc2)C(Cl)(Cl)Cl)cc1`, the growth is 94.3% with T-47D breast; 104% in the assay on MDA-MB-435 melanoma; 114% in the assay on SW-620 colon; 111% with MCF7 breast; 83.8% with HCT-116 colon; 122% in the assay on HCC-2998 colon. Moreover, the growth in the assay with KM12 colon is 104%.
`COC(=O)c1ccc2c(C(=Nc3ccc(N(C)C(=O)CN4CCN(C)CC4)cc3)c3ccccc3)c(O)[nH]c2c1`: the growth is 47.4% in the assay on T-47D breast; 67.4% with SW-620 colon; 33.5% in the assay with MCF7 breast; 20.2% in the assay with HCT-116 colon; 84.3% in the assay on HCC-2998 colon; 8.95% (active) with KM12 colon.
On to `O=S1(=O)OC(c2cc(Cl)c(O)c(Br)c2)(c2cc(Cl)c(O)c(Br)c2)c2ccccc21`, for which the growth with T-47D breast was 114%; in the assay on MDA-MB-435 melanoma, 124%; in the assay with SW-620 colon, 99.6%; in the assay with MCF7 breast it was 104%; in the assay with HCT-116 colon, 96.7%; in the assay with HCC-2998 colon, 103%. Besides, the growth with KM12 colon is 106%.
For `C=CC(=O)Nc1cc2c(Nc3ccc(F)c(Cl)c3)ncnc2cc1C#CC(C)(C)N1CCN(C)CC1`, the growth with T-47D breast is -81.5% (active); in the assay on SW-620 colon it was -78% (active); in the assay with MCF7 breast it was -65.2% (active); in the assay with HCT-116 colon it was -92.6% (active); in the assay with HCC-2998 colon, -81.5% (active); in the assay on KM12 colon it was -90.2% (active).
For `CC1(O)CCC2CC3OC3(C)CCC3OC3(C)C(O)CC1C2(C)C` (stereo not drawn), the growth was 116% in the assay on T-47D breast; 113% in the assay with MDA-MB-435 melanoma; 99.2% in the assay with SW-620 colon; 105% in the assay on MCF7 breast; 121% with HCT-116 colon; 112% with KM12 colon.
For `N#Cc1c(-c2ccc(Cl)cc2)csc1NC(=O)Nc1cccc(C(F)(F)F)c1`, the growth in the assay with T-47D breast was -5.74% (active); with MDA-MB-435 melanoma, 14.1%; with SW-620 colon it was 22.7%; in the assay on MCF7 breast, 12.8%; with HCT-116 colon, 1.8% (active); in the assay on HCC-2998 colon it was 19.9%. Moreover, the growth in the assay with KM12 colon was 12.9%.
In the case of `COc1ccc2c(c1)cn1c3ccc(O)cc3nc(N)c21`, the growth in the assay with T-47D breast was 37.3%; with MDA-MB-435 melanoma, -16.6% (active); with SW-620 colon it was 26.8%; with MCF7 breast it was 17.2%; with HCT-116 colon, 18%; with HCC-2998 colon, 22.5%. Also, in the assay with KM12 colon, the growth was 27.1%.
Take `Cc1cc(C(O)CN(C)C)cc2c1ccc1cc(C(C)C)ccc12` (stereo not drawn): the growth in the assay with T-47D breast is -33% (active); in the assay with MDA-MB-435 melanoma, -80.8% (active); in the assay with SW-620 colon, -89.8% (active); in the assay on MCF7 breast it was -99.8% (active); with HCT-116 colon, -100% (active); in the assay on HCC-2998 colon, -89.1% (active). Also, the growth in the assay with KM12 colon was -95.5% (active).
For the compound `CN1CCN(CCOc2cc(OC3CCOCC3)c3c(Nc4c(Cl)ccc5c4OCO5)ncnc3c2)CC1`, the growth with T-47D breast is -14.3% (active); in the assay on MDA-MB-435 melanoma, 98.3%; with SW-620 colon it was 110%; with MCF7 breast, 62.8%; with HCT-116 colon, 35.3%; with HCC-2998 colon, 90.7%. Moreover, the growth in the assay with KM12 colon is 17.1%.
Consider `Cc1cc(C2(c3ccc(O)c(C)c3)OS(=O)(=O)c3ccccc32)ccc1O`, for which the growth with T-47D breast was 110%; in the assay with MDA-MB-435 melanoma, 113%; in the assay on SW-620 colon, 108%; in the assay with MCF7 breast, 101%; with HCT-116 colon it was 104%; with HCC-2998 colon, 114%. In addition, the growth in the assay with KM12 colon is 110%.
Consider `Clc1nc(Cl)c2ncn(C/C=C\Cn3cnc4c(Cl)nc(Cl)nc43)c2n1`, for which the growth in the assay on T-47D breast is -44.4% (active); in the assay with MDA-MB-435 melanoma, -66.9% (active); in the assay with SW-620 colon, -52.6% (active); in the assay with MCF7 breast, -78% (active); with HCT-116 colon it was -71% (active); in the assay with KM12 colon it was -69.2% (active).
As to `Cc1ccc(-[n+]2c3cc(N)c(C)cc3nc3cc(C)c(Nc4ccccc4)cc32)cc1`, the growth in the assay on T-47D breast was -74.7% (active); in the assay on MDA-MB-435 melanoma, -73.6% (active); with SW-620 colon, -71.8% (active); in the assay with MCF7 breast it was -81.8% (active); with HCT-116 colon, -100% (active); with HCC-2998 colon it was -98% (active). Besides, in the assay with KM12 colon, the growth was -92.7% (active).
`COc1cc2c(cc1OCCCCN1CCN(CC(=O)Nc3ccc(Cl)cc3C(=O)c3ccccc3Cl)CC1)N=CC1CCCN1C2=O` (stereo not drawn): the growth with T-47D breast is -65.4% (active); in the assay on MDA-MB-435 melanoma it was -93.8% (active); in the assay with SW-620 colon it was -57% (active); in the assay with MCF7 breast, -67.1% (active); with HCT-116 colon, -66.2% (active); in the assay with KM12 colon, -55.5% (active).
As to `COc1cc2c(cc1OCCCCCN1CCN(c3ncnc4ccccc34)CC1)N=CC1CCCN1C2=O` (stereo not drawn), the growth in the assay with T-47D breast was 10.6%; with MDA-MB-435 melanoma, -72.1% (active); in the assay on SW-620 colon it was -1.54% (active); in the assay with MCF7 breast, 12.1%; in the assay on HCT-116 colon it was 4.44% (active); with KM12 colon, -16.1% (active).
On to `CC[C@H](CO)Nc1nc(NCc2ccccc2)c2ncn(C(C)C)c2n1`, for which the growth in the assay with T-47D breast was 48.4%; with SW-620 colon, 69.3%; in the assay on MCF7 breast, 31.5%; with HCT-116 colon it was 30.1%; in the assay with HCC-2998 colon it was 74.5%; in the assay with KM12 colon, 47.6%.
In the case of `N#Cc1cc2[nH]c3ccc(OC(F)(F)F)cc3c2oc1=O`, the growth in the assay on T-47D breast is 61.2%; in the assay on MDA-MB-435 melanoma, 12.7%; in the assay on SW-620 colon it was 71.6%; with MCF7 breast, 81.4%; in the assay with HCT-116 colon, 81.2%; in the assay with KM12 colon, 80.2%.
On to `ClCc1ccc(-c2ccc(Cn3cnc4c(Cl)nc(Cl)nc43)cc2)cc1`, for which the growth is -23.5% (active) with T-47D breast; 4.56% (active) in the assay on MDA-MB-435 melanoma; -31.6% (active) with SW-620 colon; -31.8% (active) in the assay on MCF7 breast; -59.6% (active) in the assay on HCT-116 colon; -66.9% (active) in the assay with KM12 colon.
